From PubChem BioAssay
Hits are enriched below; roughly 1.7% of the tested compounds scored in any of these assays.
CTSL1 counter: cathepsin L1 inhibition, PFM18AAP counter-screen. recombinant F. hepatica cathepsin L1, Z-Leu-Arg-MCA fluorescence. actives 0.49% (n = 300,000). inhibition, % at 5.96 µM;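 active = inhibition above the mean of all tested compounds plus 3 SD, set per screening campaign, cut at about 17% in these data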;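 note: 0% = plate median of test compound wells and 100% = 1 µM Z-Phe-Ala-diazomethylketone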
HTR2A ag: agonists of mouse serotonin 5-HT2A receptor (HTR2A); CHO-K1 mHTR2A beta-arrestin complementation, luminescence; percent of 30 µM serotonin response; activation, % at 7.6 µM; actives 0.66% (n = 360,000);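 active = activation above a run cutoff, the mean activation of all tested compounds plus 3 SD, cut at about 14% in these data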;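 note: 0% = plate median of compound wells and 100% = 30 µM serotonin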
HDAC3 inh: human HDAC3 inhibition; O15379; recombinant HDAC3, fluorogenic peptide/trypsin coupled, fluorescence; inhibition, % at 8.3 µM; actives 0.15% (n = 320,000); AID 2718; in the data active = inhibition above about 26%, passing the limit was not always enough; inconclusive = no clear call, values can overlap the other calls
LANA-H2B inh: blocks KSHV LANA binding to histone H2A/H2B. Q9QR71. cell-free LANA-H2A/H2B peptide, fluorescence polarization. inhibition, % (concentration not given with the values). actives 0.6% (n = 320,000); in the data active = inhibition mostly above about 10%, no sharp cut-off; inactive = mostly below about 6.7%
Target sequence (Q9QR71 whole entry, looked up): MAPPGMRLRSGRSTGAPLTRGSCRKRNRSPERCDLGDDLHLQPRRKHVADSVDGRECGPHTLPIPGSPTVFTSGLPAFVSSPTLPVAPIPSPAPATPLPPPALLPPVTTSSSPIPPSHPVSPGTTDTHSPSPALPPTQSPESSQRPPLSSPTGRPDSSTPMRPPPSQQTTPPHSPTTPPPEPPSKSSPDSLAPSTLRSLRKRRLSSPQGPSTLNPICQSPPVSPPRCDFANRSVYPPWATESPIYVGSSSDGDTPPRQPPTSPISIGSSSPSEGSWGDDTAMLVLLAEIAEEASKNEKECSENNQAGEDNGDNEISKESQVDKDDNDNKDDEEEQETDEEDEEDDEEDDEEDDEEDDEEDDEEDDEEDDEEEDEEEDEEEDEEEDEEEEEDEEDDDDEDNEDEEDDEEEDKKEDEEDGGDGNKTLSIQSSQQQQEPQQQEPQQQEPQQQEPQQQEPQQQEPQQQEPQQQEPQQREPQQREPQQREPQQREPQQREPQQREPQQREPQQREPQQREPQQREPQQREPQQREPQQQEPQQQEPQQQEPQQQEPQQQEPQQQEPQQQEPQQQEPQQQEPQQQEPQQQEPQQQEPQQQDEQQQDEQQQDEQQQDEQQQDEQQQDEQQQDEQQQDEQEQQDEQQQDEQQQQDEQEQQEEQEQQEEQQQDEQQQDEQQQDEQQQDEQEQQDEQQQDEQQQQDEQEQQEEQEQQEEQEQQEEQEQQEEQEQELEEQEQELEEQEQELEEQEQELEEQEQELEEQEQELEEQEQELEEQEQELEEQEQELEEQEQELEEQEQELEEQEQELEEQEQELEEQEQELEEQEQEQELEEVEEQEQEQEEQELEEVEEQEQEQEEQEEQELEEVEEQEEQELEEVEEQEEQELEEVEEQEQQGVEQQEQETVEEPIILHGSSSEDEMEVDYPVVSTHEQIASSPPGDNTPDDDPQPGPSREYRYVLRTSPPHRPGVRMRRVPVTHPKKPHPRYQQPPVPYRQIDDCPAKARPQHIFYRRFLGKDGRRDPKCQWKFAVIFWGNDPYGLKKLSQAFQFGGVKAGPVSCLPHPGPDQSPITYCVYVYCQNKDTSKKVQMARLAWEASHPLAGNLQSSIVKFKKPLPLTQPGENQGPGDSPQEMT
* marks the source's active call; other numbers are inactive results; ? = inconclusive; / = not tested or not shown; + = active, no number.

SMILES	CTSL1 counter	HTR2A ag	HDAC3 inh	LANA-H2B inh
O=C(/C=C/c1ccco1)NCc1ccccn1	17*	5	6	-6
O=C(Nc1ccccc1O)c1ccc(Cl)cc1	-2	-2	91*	3
CCOC(=O)c1nn(-c2ccccc2C)c2nc(-c3ccc(C)cc3)c(C#N)c(=O)n12	9	-2	-1	3
N#Cc1c(N2CCCC2)nc(N)c2c(N)nc(N3CCCC3)cc12	110*	6	-12	3
CCOC(=O)C(C(=O)Nc1ccccn1)C1CCCCC1 (configuration not stated)	0	-9	-2	3
O=C(O)c1ccc(NC2=C(N3CCOCC3)C(=O)c3ccccc3C2=O)cc1	33*	0	-11	1
O=C(COC(=O)c1ccc2ccccc2n1)Nc1ccccc1F	/	1	8	1
COc1ccccc1C(C(C(=O)c1ccccc1)N1CCOCC1)N1CCOCC1 (configuration not stated)	/	4	/	/
COc1cc(C=NCC2OCCc3ccccc32)cc(OC)c1 (configuration not stated)	2	-1	-1	18*
COc1ccc(CCNC(=O)c2ccccc2C(=O)NCCc2ccc(OC)c(OC)c2)cc1OC	-3	2	-4	-3
Cc1ccnc(N/C=C(/NC(=O)c2ccccc2)C(=O)NN)n1	16	0	-8	7
Cc1ccc(S(=O)(=O)CCC(=O)c2ccc(F)cc2)cc1	43*	-1	1	-5
COC(=O)C(Cc1ccc(O)cc1)NC(=O)NC12CC3CC(CC(C3)C1)C2 (configuration not stated)	-1	0	-7	-9
c1ccc(CCn2cccc2)nc1	/	5	/	/
Cc1ccc(/C=C/C(=O)NCc2cccs2)o1	37*	4	3	-1
CCOC(=O)C1=C(C)C(c2ccc(OC)cc2)NC(=S)N1 (configuration not stated)	17*	3	9	0
Cc1ccccc1C(=O)NNC(=O)C1CCCN(c2ncccn2)C1 (configuration not stated)	4	3	-4	5
COc1cccc(NC(=O)CN(C)C(=O)c2ccccc2OCc2c(C)noc2C)c1	27*	-3	-3	-1
CCOC(=O)c1sc(=NC(=O)c2c(F)cccc2F)n(C)c1C	18*	0	-6	3
CN(C)c1ccc(/C=N/NC(=O)c2ccc3nc[nH]c3c2)cc1	21*	1	2	5
Cc1c(N2C(=O)/C(=C3\C(=O)N(CC(=O)O)c4ccccc43)SC2=S)c(=O)n(-c2ccccc2)n1C	4	3	9	22*
CCOC(=O)c1ccc(NS(=O)(=O)c2ccc3c(c2)oc(=O)n3C)cc1	3	5	3	32*
O=C(O)c1ccc(NC2=C/C(=N/S(=O)(=O)c3cccs3)c3ccccc3C2=O)cc1	/	-5	/	/
CC(=O)CSc1nnc(Cc2ccc([N+](=O)[O-])cc2)o1	1	-1	28*	0
CCN(C(=O)CN1C(=O)NC2(CCc3ccccc32)C1=O)C1CCS(=O)(=O)C1 (configuration not stated)	/	-8	3	-2
SMILES	CTSL1 counter	HTR2A ag	HDAC3 inh	LANA-H2B inh
COc1ccc(OC)c(/C=N/NC(=O)C(=O)N2CCCCCC2)c1	1	3	1	5
COc1cnc(-c2ccccn2)nc1Oc1ccccc1	-1	2	-6	-5
COc1ccc(CC(=O)N2CCc3ccccc3C2)cc1	/	-3	0	3
O=[N+]([O-])c1ccc(N2CCN(c3ccccc3Cl)CC2)cn1	21*	-7	2	-2
CC(C)N(C(=O)Nc1ccc2nsnc2c1)C(C)C	114*	/	-5	3
CCNC(=O)C1(C)CCN(Cc2noc(-c3c(C)noc3C)n2)C1 (configuration not stated)	/	-2	/	/
CCOC(=O)c1c(C)c(-c2ccccc2)n(CC(=O)NCCC(C)C)c1C	89*	3	-6	-5
O=C(CN1CCN(S(=O)(=O)c2cccc(Br)c2)CC1)NCCc1cccs1	/	7	4	-157
CC1CCN(C(=O)c2ccc(CNc3c(N4CCCC4)c(=O)c3=O)cc2)CC1	18*	-5	0	1
CCN(Cc1ccccc1)S(=O)(=O)c1c(C)[nH]c(C)c1C(=O)N1CCCC1	-6	-3	-1	0
CCOc1ccccc1NC(=O)NCCN1CCCCC1	0	9	-2	15*
CCOC(=O)/C(C#N)=C\N(C)C	4	8	0	4
CCOC(=O)CSc1nc(N2CCOCC2)c2c(c1C#N)CC(C)(C)N(C)C2	5	-4	-4	15*
Cc1ccc(S(=O)(=O)n2nccc2-c2c(-c3ccc(Cl)cc3)noc2C)cc1	-4	-1	-5	17*
CN1CCN(C2=C(Cl)C(=O)N(c3cccc(Cl)c3)C2=O)CC1	23*	8	2	-6
O=C(O)/C=C/C(=O)c1c(-c2ccccc2)[nH]c2ccccc12	58*	10	3	-5
O=C(C[C@H]1C=C[C@@H](NC(=O)Cc2cccnc2)[C@@H](CO)O1)NCc1ccc2c(c1)OCO2	/	-3	/	/
CC1(C(=O)NS(=O)(=O)Cc2cccc(Cl)c2)CCN1C(=O)Cc1ccc(-c2ccccc2)cc1 (configuration not stated)	/	11	/	/
CCC1CCCN1Cn1cnc2c([nH]c3ccc(Cl)cc32)c1=O (configuration not stated)	19*	0	3	1
O=c1[nH]c(CO)nc2c1oc1ccccc12	7	-1	1	4
COc1ccc(C2(C)NC(=O)N(CC(=O)NCc3ccccc3)C2=O)cc1OC (configuration not stated)	0	5	-1	25*
CC(C)CN(CCCNC(=O)CC1Oc2ccccc2NC1=O)CC(C)C (configuration not stated)	-4	2	-11	-1
O=C(Oc1ccc(N(Cc2cccs2)C2=NS(=O)(=O)c3ccccc32)cc1)c1ccc(Cl)cc1	-2	-3	0	1
Oc1ccc(C[C@@H]2CNCCN2CCc2cccc(F)c2)cc1	-4	-4	8	4
COC(=O)c1sccc1NC(=O)Nc1ccccc1F	-3	2	9	12*
COC(=O)c1cc(C(=O)Nc2cc(C)on2)cc([N+](=O)[O-])c1	-2	-1	6	2
O=C(CCc1nc(-c2ccccc2F)no1)Nc1ccc(Oc2ccccc2)cc1	2	0	27*	-3
Cc1ccc2c(c1)N(C(=O)CCC(=O)NCCN1CCOCC1)CCO2	3	3	-3	-4
CCn1c(SCC(=O)NC2CCCCC2)nnc1-c1cccs1	1	0	-2	-8
